SMN2 splice up = qHTS Assay for Enhancers of SMN2 Splice Variant Expression. HEK293 SMN2-luciferase splicing reporter, luminescence, 30-36 h. Potency, µM (doses to about 46.1 µM), inactives show at the top dose activity change, positive = activation, hits mostly activators. 210,000 tested, 2.8% active; further: % of control where 0% means no effect; nearly all actives have a fitted effect of over 55% in size
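qHTS luciferase splicing reporter: luminescence rises when SMN2 exon 7 is included in transfected HEK293 cells. Compound exposure lasted 30-36 h at 37C, with 4.5 mM final sodium butyrate as control, followed by a ONE-Glo read.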
Rab9 promoter act = qHTS Assay for Rab9 Promoter Activators. Huh7 Rab9 promoter-luciferase reporter, luminescence, 24 h. Potency, µM (top dose mostly 9.22 µM), inactives show at the top dose activation, negative = inhibition, hits mostly activators. 320,000 tested, 2.8% active. AID 485297, 2010; further: % of control where 0% means no effect; nearly all actives have a fitted effect of over 60% in size
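Huh7 cells stably carrying Rab9 promoter–luciferase reporter, plated 1500 cells/well, compound added after 2 h and incubated 24 h at 37 °C; luciferase luminescence then read after 10 min with detection reagent.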
NPC1 promoter act = qHTS Assay for NPC1 Promoter Activators; Huh7 NPC1 promoter luciferase reporter, 24 h; Potency, µM (series often up to 9.22 µM), for the others: top-dose activation, usual class: activators; 320,000 tested, 2.4% active; further: % of control where 0% means no effect; nearly all actives have a fitted effect of over 60% in size
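Quantitative HTS used a cell-based reporter: Huh7 cells stably bearing the NPC1 promoter upstream of luciferase were treated with compounds for 24 h, and promoter activation was read as luminescence.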
ELG1 genotox = qHTS screen for small molecules that induce genotoxicity in human embryonic kidney (HEK293T) cells expressing luciferase-tagged ELG1. HEK293T ELG1-luciferase reporter, luminescence, 16 h. Potency, µM (top dose mostly 46 µM), for the others: at the top dose activity change, positive = activation, actives largely listed as activators. 330,000 tested, 1.3% active. AID 504466, 2011; further: % of control where 0% means no effect; nearly all actives have a fitted effect of over 60% in size
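Luminescence read-out: rising ELG1-luciferase signal, reflecting elevated ELG1 protein under genetic stress, flags genotoxic compounds. Cells were treated for 16 hr at 37 °C before ONE-Glo detection.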
FLuc modulator = qHTS profiling assay for firefly luciferase inhibitor/activator using purifed enzyme and Km concentrations of substrates (counterscreen for miR-21 project) | Luciferin 4-monooxygenase (Photinus pyralis), P08659 | purified FLuc, Km substrates, luminescence inhibition | Potency, µM (top dose mostly 57.5 µM), inactives show at the highest dose activity change, negative = inhibition, hits mostly inhibitors | 360,000 tested, 6.9% active;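 further: plate controls were vehicle for no effect and reference inhibitor for full effect; nearly all actives have a fitted effect of over 55% in size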
Target sequence (P08659 whole entry, looked up): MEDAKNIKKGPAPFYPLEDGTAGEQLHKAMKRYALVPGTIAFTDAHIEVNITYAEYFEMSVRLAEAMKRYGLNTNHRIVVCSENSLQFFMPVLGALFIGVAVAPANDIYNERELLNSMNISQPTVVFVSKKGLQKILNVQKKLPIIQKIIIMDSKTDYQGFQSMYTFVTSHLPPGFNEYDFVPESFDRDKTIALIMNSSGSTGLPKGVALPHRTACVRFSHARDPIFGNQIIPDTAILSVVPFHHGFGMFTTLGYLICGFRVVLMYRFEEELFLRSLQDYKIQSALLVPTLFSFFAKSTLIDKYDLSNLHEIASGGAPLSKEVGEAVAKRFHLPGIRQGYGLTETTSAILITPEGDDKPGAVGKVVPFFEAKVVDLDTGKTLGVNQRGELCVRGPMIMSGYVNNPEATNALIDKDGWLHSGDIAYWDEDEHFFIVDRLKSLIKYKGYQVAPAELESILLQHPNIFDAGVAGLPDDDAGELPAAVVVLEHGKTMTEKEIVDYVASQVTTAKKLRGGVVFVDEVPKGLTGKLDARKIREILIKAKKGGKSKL
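Biochemical qHTS of compounds, final roughly 60 µM downward over six points, against 10 nM purified firefly luciferase using Km concentrations of substrates (10 uM D-luciferin, 10 uM ATP) in Tris acetate pH 7.5 buffer; luminescence output.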
KinaseGlo FLuc = Counterscreen for Luciferase (Kinase-Glo TM) Inhibition; Kinase-Glo luciferase, ATP luminescence, 8 min; Potency, µM (titrated, usually from 38.3 µM), for inactives: at the top dose activity change, negative = inhibition, usual class: inhibitors; 200,000 tested, 0.28% active; AID 1379, 2008; further: on the % scale 0 is the no-effect control and ±100 the full control effect; nearly all actives have a fitted effect of over 60% in size
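Compounds were added to a substrate mix at pH 7.2 (50 mM imidazole, 10 uM ATP, within the enzyme's linear range), followed by Kinase-Glo detection reagent; luminescence was measured after 8 minutes at ambient temperature.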
Starred values were filed as active, the others as inactive; ? = inconclusive; . = not tested or not shown; [ ] = remark or other dose. Compounds with a hit are over-represented: about 7.5% of the library has one in this group of screens. The call rests on the fitted dose curve; in most records, active means well fitted curve in the direction sought with a large enough effect; inconclusive means small, poorly fitted or top-dose-only effect, or another doubt; inactive means no such curve, though single readings can be large; an effect the other way counts as inactive or inconclusive. Potency means the concentration at half of the fitted maximal effect.

SMILES	SMN2 splice up	Rab9 promoter act	NPC1 promoter act	ELG1 genotox	FLuc modulator	KinaseGlo FLuc
CCOc1ccc(NC(=S)NC23CC4CC(CC(C4)C2)C3)cc1	.	0%	-1%	2%	-1%	.
Cc1nc(-c2ccc(NC(=O)Cc3ccccc3)cc2)cs1	.	?	?	8%	8.5µM*	.
Clc1ccccc1CNCCCSc1nnnn1-c1ccccc1	.	.	.	.	-10%	.
Cc1ccc(-n2nnc(-c3cc4ccccc4n3C)n2)cc1	.	1.6µM*	2.8µM*	?	0.85µM*	.
Clc1ccc(-c2cc(CSc3ccccc3)on2)cc1	13µM*	3.2µM*	4.5µM*	?	2.4µM*	-3%
Cc1cc(C(=O)N/N=C/c2cccc([N+](=O)[O-])c2)c(C)o1	-7%	27%	18%	12%	?	-16%
CCCCC1(c2ccc(F)cc2)NC(=O)N(CC(=O)N2CCN(C(=O)c3ccco3)CC2)C1=O (stereo unspecified)	.	3%	-2%	2%	4%	.
COc1ccc(/C=N/NC(N)=S)cc1	.	1%	1%	5%	?	.
COc1ccc(NCc2ccc3c(c2)OCO3)cc1Cl	12%	21%	17%	7%	?	2%
COc1ccc(C(=O)/C=C/N2CCCCC2)cc1OC	-2%	23%	?	19%	24µM*	-6%
Cc1cc(-c2n[nH]c(=S)o2)c(C)n1-c1ccccc1	7.1µM*	2.5µM*	?	?	3µM*	-2%
Clc1ccc2nc(-c3ccc(Cl)nc3)[nH]c2c1	.	17%[1.84 µM]	2.2µM*	?	12µM*	.
N#CC(C#N)=c1ccc2c(c1)NC1(CCCCC1)N=2	-85%	29%	25%	-3%	?	13µM*
CCCOc1ncnc2c1[nH]c1ccc(OC)cc12	.	0.56µM*	1.1µM*	?	2.4µM*	.
O=C(c1ccc2c(c1)N(Cc1ccc(Cl)cc1)C(=O)c1ccccc1S2=O)N1CCC(Cc2ccccc2)CC1 (stereo unspecified)	2%	.	.	.	-4%	.
O=C(NCc1ccc(F)cc1)c1ccc(NC(=O)N2CC3CCCN3c3ccccc32)cc1 (stereo unspecified)	-4%	.	.	.	-12%	.
Nc1cccc(-c2nc3ccccc3s2)c1	57%	4µM*	3.2µM*	3.7µM*	1.2µM*	-9%
CCOC(=O)c1sc(Nc2ccccc2Cl)nc1C	.	?	?	?	15µM*	.
COc1ccc(/C=C/C(=O)NC(=S)Nc2ccc(Br)cn2)cc1	.	18%	17%	15%	-15%	.
Cc1cccc(NC(=O)c2cccs2)n1	21%	?	?	-44%	?	-11%
O=C(Oc1ccc(Cl)cc1)c1cc(-c2ccc3c(c2)OCCO3)on1	.	.	.	.	6µM*	.
Cc1ccc(C(=O)N2CCCN(c3nc4cc5c(cc4cc3C#N)OCO5)CC2)cc1	.	7%	0%	-3%	-13%	.
O=C(Nc1ccc2[nH]ncc2c1)c1ccccc1Br	.	?	3.2µM*	8%	17µM*	.
CCOc1ccc(N/C(C)=C/C(=O)c2ccc3c(c2)OCCO3)cc1	.	2.2µM*	3.2µM*	?	5.4µM*	.
c1ccc(-c2nc3ccccc3[nH]2)nc1	3.2µM*	2.8µM*	4µM*	?	12µM*	7.9µM*
SMILES	SMN2 splice up	Rab9 promoter act	NPC1 promoter act	ELG1 genotox	FLuc modulator	KinaseGlo FLuc
Cc1cc(C(=O)Nc2cccc(C(=O)O)c2)c(C)o1	?	4µM*	3.5µM*	?	11µM*	-7%
O=S1(=O)N=C(N=Nc2c(O)[nH]c3ccccc23)c2ccccc21	-16%	1%	-4%	-4%	?	-5%
O=C(CN1CCN(S(=O)(=O)c2ccc(Br)cc2)CC1)N/N=C/c1ccccc1C(=O)O	.	4%	-8%	0%	2%	.
CC(C)CC(=O)Nc1ccc(C(=O)Cn2nc(C(=O)O)c3ccccc3c2=O)cc1	-17%	1%	-1%	1%	5%	0%
COc1ccc(-n2c(SCC(=O)Nc3nnc(C)s3)nc3c([nH]c4ccccc43)c2=O)cc1	.	.	.	.	3%	.
CC(C)(C)OC(=O)N/N=C/c1cccc([N+](=O)[O-])c1	11µM*	3.2µM*	2.5µM*	?	6µM*	-2%
COC(=O)c1ccc(-c2nc(O)c(C)s2)cc1	3%	0%	-4%	11%	9.5µM*	-1%
O=C(c1ccc2c3n(nc2c1)-c1ccccc1CO3)N1CCCCC1	.	0.89µM*	0.79µM*	?	3.4µM*	.
COC(=O)c1ccccc1NC(=O)c1cc(-c2cccs2)on1	7%	2.2µM*	24%	12%	-7%	-1%
CCOc1ccc(N(C(=O)c2ccc(Cl)cc2)S(=O)(=O)c2ccc3c(c2)n(C)c(=O)n3C)cc1	-2%	.	.	.	-5%	.
CCCOc1ccc(/C=N/Nc2cccc([N+](=O)[O-])c2)c(O)c1	?	?	?	?	?	-2%
CNS(=O)(=O)c1cc(NC(=O)c2cnc(SC)n2-c2ccccc2)ccc1C	.	2%	-3%	4%	1%	.
Cc1ccc(C)c(NC(=O)C2CCN(S(=O)(=O)c3c(C)noc3/C=C/c3cccs3)CC2)c1	3%	.	.	.	-9%	.
CCOc1ccc(N=c2scc(-c3ccc(OC)cc3)n2CCO)cc1	-97%	-7%	3%	11%	1%	0%
COC(=O)c1ccccc1NS(=O)(=O)c1c(C)noc1C	.	4%	2%	-1%	1%	.
COc1cc(C(C)=O)ccc1OCC(O)Cn1nc(C)c(Br)c1C (stereo unspecified)	.	14%	2%	1%	?	.
Cc1ccc(-c2nn3c(C)nnc3c3ccccc23)cc1S(=O)(=O)NCc1ccccc1	-7%	3%	-4%	3%	-1%	3%
Cc1ccc(/C=C(\C#N)C(=O)N2CCCC2)c(C)c1	12%	-6%	-14%	?	15µM*	-2%
O=S(=O)(c1ccc(N2CCOCC2)c(Cl)c1)N1CCOCC1	.	-3%	-1%	-1%	-2%	.
O=C(CCn1c(=O)c2cccn2c2cccnc21)N1CCN(c2cccc(C(F)(F)F)c2)CC1	.	.	.	.	1%	.
CCCCOc1ccc(C(=O)Nc2cc(C)c(OCC(=O)N3CCOCC3)c(C)c2)cc1	-68%	0%	14%	-6%	2.1µM*	6%
CCNC(=S)NNC(=O)c1cc(-c2cccc(OC)c2)nc2ccccc12	?	15%	24%	?	0.67µM*	?

Screening data deposited in PubChem BioAssay by National Center for Advancing Translational Sciences (NCATS).
